# Assay outcomes (PubChem)
# This is a sample that favours compounds with a hit; in the whole collection about 9.2% have one here.
# ELG1 genotoxic = inducers of genotoxicity in HEK293T ELG1-luciferase cells; 330,000 compounds, 1.3% hits; Potency, µM (doses to about 46 µM), without a hit: top-dose activity change, positive = activation, most hits filed as activators; AID 504466; HEK293T ELG1-luciferase reporter, luminescence, 16 h; further: % of control where 0% means no effect; nearly all actives have a fitted effect of over 60% in size
#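 Step 1: seed 2,000 HEK293T ELG1-luciferase cells per well. Step 2: add compound or DMSO, incubate 16 hr at 37 °C. Step 3: ONE-Glo, 30 min at room temperature, read luminescence.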
# FLuc counter = firefly luciferase modulation, counter-screen for miR-21 project. P08659. purified FLuc, Km substrates, luminescence inhibition. Potency, µM (doses to about 57.5 µM), without a hit: at the highest dose activity change, negative = inhibition, hits mostly inhibitors. 360,000 compounds, 6.9% hits;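 further: plate controls were vehicle for no effect and reference inhibitor for full effect; nearly all actives have a fitted effect of over 55% in size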
# Target sequence (P08659 whole entry, looked up): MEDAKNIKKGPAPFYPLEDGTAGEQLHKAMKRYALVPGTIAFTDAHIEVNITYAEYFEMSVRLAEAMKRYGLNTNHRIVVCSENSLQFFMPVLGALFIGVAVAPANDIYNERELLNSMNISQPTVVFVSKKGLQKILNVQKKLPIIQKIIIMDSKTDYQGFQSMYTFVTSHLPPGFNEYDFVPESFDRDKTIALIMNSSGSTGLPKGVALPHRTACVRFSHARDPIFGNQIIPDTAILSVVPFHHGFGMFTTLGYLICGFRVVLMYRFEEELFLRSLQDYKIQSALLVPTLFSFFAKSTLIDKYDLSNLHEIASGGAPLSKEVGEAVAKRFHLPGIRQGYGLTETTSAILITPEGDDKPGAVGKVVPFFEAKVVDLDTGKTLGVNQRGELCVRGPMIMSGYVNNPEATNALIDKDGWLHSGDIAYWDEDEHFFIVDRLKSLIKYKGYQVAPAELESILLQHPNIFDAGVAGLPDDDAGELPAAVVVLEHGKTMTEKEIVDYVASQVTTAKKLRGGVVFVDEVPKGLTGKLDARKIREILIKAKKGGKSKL
#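 Purified P. pyralis luciferase (10nM final) with 10uM D-luciferin and 10uM ATP (Km levels) in 50mM Tris acetate pH 7.5, 10mM Mg acetate, 0.01% Tween-20, 0.05% BSA; qHTS 6-point titration, ~60 µM downward; luminescence read.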
# ELG1 DNA repair = ELG1-dependent DNA repair inhibition; HEK293T ELG1-luciferase reporter, luminescence, 16 h; DNA damage induced by 5-fluorouridine; Potency, µM (highest dose often 46.1 µM), for inactives: at the top dose activity change, negative = inhibition, actives largely listed as inhibitors; 330,000 compounds, 2.3% hits; AID 504467; further: on the % scale 0 is the no-effect control and ±100 the full control effect; nearly all actives have a fitted effect of over 55% in size
#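 In this reporter screen, reduction of luminescence relative to DMSO vehicle indicated activity. Compounds and 5-fluorouridine were added together to 2,000 cells per well, incubated for 16 hr at 37 °C, then developed with ONE-Glo.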
# Rab9 prom act = activators of Rab9 promoter | Huh7 Rab9 promoter-luciferase reporter, luminescence, 24 h | Potency, µM (top dose mostly 9.22 µM), inactives show at the top dose activation, negative = inhibition, hits mostly activators | 320,000 compounds, 2.8% hits | AID 485297; further: % of control where 0% means no effect; nearly all actives have a fitted effect of over 60% in size
#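 Using Huh7 cells stably transfected with Rab9 promoter–luciferase, compounds were incubated 24 h at 37 °C, 5% CO2; luciferase luminescence was read 10 min after reagent addition.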
# SMN2 splice up = SMN2 splice variant enhancement; HEK293 SMN2-luciferase splicing reporter, luminescence, 30-36 h; Potency, µM (highest dose often 46.1 µM), without a hit: at the highest dose activity change, positive = activation, usual class: activators; 210,000 compounds, 2.8% hits; AID 1458; further: % of control where 0% means no effect; nearly all actives have a fitted effect of over 55% in size
#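 HEK293 cells carry an SMN2 minigene-luciferase reporter in which exon 7 inclusion puts luciferase in frame. Cells were seeded at 2000 cells/well, attached for 10-12 hours, then exposed to compounds for 30-36 hours at 37C before ONE-Glo luminescence.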
# NPC1 promoter act = activators of NPC1 promoter; AID 485313; Huh7 NPC1 promoter luciferase reporter, 24 h; Potency, µM (top dose mostly 9.22 µM), inactives show at the highest dose activation, actives largely listed as activators; 320,000 compounds, 2.4% hits; further: % of control where 0% means no effect; nearly all actives have a fitted effect of over 60% in size
#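 Stably transfected Huh7 (NPC1 promoter→luciferase), 1500 cells/well in Opti-MEM + 10% FBS, 2 h settle, then compound 24 h at 37 °C. Luminescence after 10 min with Amplite reagent.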
# Active calls of the source: *; ? = inconclusive; . = not tested or not shown. The call rests on the fitted dose curve; in most records, active means well fitted curve in the direction sought with a large enough effect; inconclusive means small, poorly fitted or top-dose-only effect, or another doubt; inactive means no such curve, though single readings can be large; an effect the other way counts as inactive or inconclusive. Potency means the concentration at half of the fitted maximal effect.
SMILES,ELG1 genotoxic,FLuc counter,ELG1 DNA repair,Rab9 prom act,SMN2 splice up,NPC1 promoter act
CCOc1ccc2oc(=O)cc(CN3CCN(c4ccc(Cl)cc4)CC3)c2c1,.,-2%,.,.,-1%,.
C=CC(=O)N(CCC)C(c1ccccc1)c1ccccc1OC (stereo not given),-5%,4%,-2%,-1%,.,-2%
COc1ccc(-c2noc(CN(C)C(=O)c3ccoc3C)n2)cc1OC,5%,1%,4%,3%,.,2%
Cc1cc(-c2cc(-c3ccccc3)on2)nc(NC2CCCC2)n1,3%,?,2%,0%,.,8%
Cc1ccc(NC(=O)c2ccc(C(C)(C)C)cc2)cc1[N+](=O)[O-],?,6µM*,?,?,15%,?
CCOC(=O)C1CCCCN1C(=O)c1ccc2nc(Cc3ccc(OC)cc3)oc2c1 (stereo not given),-4%,-13%,-6%,-7%,.,0%
CCC(NC(=O)NCc1cccnc1)(C(F)(F)F)C(F)(F)F,0%,-1%,11%,-4%,0%,-2%
C[C@@H]1C(NC(=O)c2ccccc2)CC2CC1C2(C)C (stereo not given in full),0%,-15%,6%,0%,.,5%
COc1ccc(-c2nc(NC(C)=O)sc2-c2ccccc2)cc1,-2%,-9%,21µM*,-3%,5%,1%
CCOC(=O)C1CCN(C(=O)c2cccc(S(=O)(=O)N(C)C3CCCCC3)c2)CC1,0%,0%,?,-1%,.,0%
Nc1ccc2nc3c(=O)n(C4CCCCC4)c(=O)[nH]c3nc2c1,?,12µM*,?,?,.,?
CCOC(=O)C1(Cc2cccc(OC)c2)CCCN(C(=O)CCN2CCCO2)C1 (stereo not given),23µM*,15µM*,?,3.2µM*,.,3.5µM*
COc1ccccc1C(=O)N/N=C/c1c[nH]c2ccccc12,5%,17µM*,3%,13%,.,19%
Cc1cc(C)n2nc3nc(N4CCCC4)nc(-c4ccccc4)c3c2n1,0%,0%,10µM*,-4%,37%,-2%
COc1cc(C(=O)Nc2cc(-c3nc4cc(C)ccc4o3)ccc2C)cc(OC)c1OC,?,0.27µM*,25%,?,?,?
CCOC(=O)Cn1c(S(=O)(=O)Cc2ccc(F)cc2)nc(-c2ccccc2)c1-c1ccccc1,-8%,-1%,-2%,2%,7.1µM*,1%
Cc1ccccc1Nc1nn2c(=O)c3ccc(C(=O)NCC(C)c4ccccc4)cc3nc2s1 (stereo not given),.,-2%,.,.,.,.
Cc1nn(-c2ccccn2)c2c1-c1nc(N)ncc1CC2,8%,11µM*,?,3.2µM*,?,3.5µM*
NS(=O)(=O)c1ccc(N=Nc2ccc(O)c3ncccc23)cc1,?,?,?,-32%,.,-40%
CC(=O)c1ccc(S(=O)(=O)Nc2cccc(-c3cn4c(n3)SCC4)c2)cc1,-6%,-15%,?,5%,-40%,3%
N#Cc1cccc(NC(=O)N2CC[C@@]3(CCCN(C(=O)c4cccc(F)c4)C3)C2)c1,.,.,.,.,-17%,.
CCn1c(C)csc1=NC(=O)c1ccccc1O,?,13µM*,?,2.8µM*,-9%,2.8µM*
CNC(=O)c1ccc(Nc2nnc(-c3ccc(C)c(S(=O)(=O)NC(C)(C)C)c3)c3ccccc23)cc1,.,-5%,.,.,5%,.
CN(Cc1ccccc1)C(=O)c1cccc(NC(=O)C2CCCN(C(=O)OC(C)(C)C)C2)c1 (stereo not given),-8%,.,26µM*,.,.,.
CC1=NN(c2ccccc2)C(=O)C1C=Nc1ccc(N(C)C)cc1 (stereo not given),1%,?,6.5µM*,-3%,.,11%
O=C1c2ccccc2C(=O)C1c1ccccn1,?,11µM*,?,1.4µM*,.,2.5µM*
O=C(Nc1cccc(-c2nc3ccccc3o2)c1)c1cccnc1,-6%,?,?,-1%,-35%,-1%
CCc1nnc(NC(=O)c2cc(=O)c3cc(C)ccc3o2)s1,.,?,.,.,9%,.
CC1CCc2c(sc(/N=C/c3cccnc3)c2C(N)=O)C1 (stereo not given),17%,24µM*,?,2%,.,8%
CCCCCCn1c(CN2CCN(C(=O)c3ccco3)CC2)nc2c1c(=O)n(C)c(=O)n2C,-1%,0%,13µM*,-2%,2%,-3%
